M1 antag – blocks human M1 muscarinic receptor; P11229; 360,000 tested, 1.3% active; inhibition, % at 3 µM; CHO-K1 hM1, Fluo-8 calcium fluorescence, ACh EC80 antagonist;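 active means percent inhibition above its own plate's cutoff, namely the mean of that plate's compound wells plus 3 SD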;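 further: peak over basal fluorescence ratio during 140 s after agonist addition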
Target sequence (P11229 whole entry, looked up): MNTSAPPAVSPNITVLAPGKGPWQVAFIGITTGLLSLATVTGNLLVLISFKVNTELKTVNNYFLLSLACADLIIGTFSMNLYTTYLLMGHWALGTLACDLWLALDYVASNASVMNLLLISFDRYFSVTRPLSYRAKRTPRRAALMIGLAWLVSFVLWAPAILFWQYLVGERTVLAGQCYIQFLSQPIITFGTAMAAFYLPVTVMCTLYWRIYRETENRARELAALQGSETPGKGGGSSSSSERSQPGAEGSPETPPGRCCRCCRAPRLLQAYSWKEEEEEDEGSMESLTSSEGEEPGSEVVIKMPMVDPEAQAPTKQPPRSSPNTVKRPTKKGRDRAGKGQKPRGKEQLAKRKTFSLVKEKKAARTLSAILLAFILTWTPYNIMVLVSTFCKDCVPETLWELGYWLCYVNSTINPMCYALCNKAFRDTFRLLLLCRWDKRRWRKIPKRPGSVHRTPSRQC
M1 PAM – human CHRM1 positive allosteric modulation; AID 588819; activation, % at 3 µM; P11229; 360,000 tested, 0.088% active; CHO-K1 hM1, Fluo-8 calcium fluorescence, ACh EC20; 0% = ACh EC20, 100% = maximal ACh; in the data active means activation above about 19%, passing the limit was not always enough
CHO-K1 Ca antag – nonselective inhibitor or artifact in parental CHO-K1 cells. ATP-induced calcium, Fluo-8 fluorescence. inhibition, % at 3 µM. 360,000 tested, 0.6% active;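 active means inhibition above a per-plate cutoff, the plate's mean sample inhibition plus 3 SD, cut at about 24% in these data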
CHRM1 agonist – agonists of human M1 muscarinic receptor. P11229. activation, % at 3 µM. AID 588814. CHO-K1 hM1, Fluo-8 calcium fluorescence, agonist mode; 0% DMSO, 100% acetylcholine EC100. 360,000 tested, 0.33% active;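 active means activation above the run's mean compound activation plus 3 SD, cut at about 16% in these data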;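 further: peak over basal fluorescence ratio within a 140 s kinetic read after compound addition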
M1 PAM parental – nonselective activator or artifact in parental CHO-K1 calcium assay | ATP EC20, Fluo-8 calcium fluorescence; 0% at ATP EC20, 100% at ATP max | activation, % at 3 µM | 360,000 tested, 0.02% active;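 active means activation above the run cutoff, the mean activation of all test compounds plus 3 SD, cut at about 40% in these data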;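 further: peak over basal fluorescence ratio in a 140 s read after ATP addition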
M1 ag parental – nonselective activator or artifact in parental CHO-K1 cells; Fluo-8 calcium fluorescence; scaled to maximal ATP response, vehicle zero; activation, % at 3 µM; 360,000 tested, 0.48% active; in the data active means activation above about 15%;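 further: untransfected CHO-K1 host cells lacking M1 receptor as counterscreen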
Hits are given with their value; - = inactive; . = not tested or not shown. Hits are enriched below; roughly 2.3% of the tested compounds scored in any of these assays.

SMILES	M1 antag	M1 PAM	CHO-K1 Ca antag	CHRM1 agonist	M1 PAM parental	M1 ag parental
CSc1ccccc1OCc1cc(C(=O)N2CCC(Oc3cccnc3)CC2)no1	39	-	-	-	-	-
Cc1ccc(-c2cc(C(=O)N3CCN(c4ccccc4O)CC3)c3ccccc3n2)o1	42	-	-	-	-	-
Cc1cc(Nc2ccc(Cl)cc2)nc(NCc2ccccc2)n1	-	-	-	-	-	-
CCN1CCN(CC(=O)N2c3ccccc3Sc3ccccc32)CC1	76.3	-	-	-	-	-
CCC(C)N(CCNC(=O)CC1Oc2ccc(C)cc2NC1=O)C1CCCCC1 (stereo unspecified)	101	-	-	-	-	-
COc1cc(CO)cc(Br)c1OCc1cccnc1	-	-	-	-	-	-
COc1ccc(CCNC(=O)CNCC2CCCCC2)cc1OC	-	-	-	-	-	-
Cc1ccc(C(C)C)c(OCC(=O)NNC(=O)Cn2[nH]c(=O)c3ccccc3c2=O)c1	-	-	-	-	-	-
COc1ccc(C2/C=C\CN(Cc3ccc(N(C)C)cc3)CC(=O)N2Cc2ccc(F)cc2)cc1 (stereo unspecified)	-	-	-	-	-	-
CS(=O)(=O)N(CC(=O)Nc1c(F)cccc1F)c1ccc(C23CC4CC(CC(C4)C2)C3)cc1	-	-	-	21.0	-	-
CCCCCCC[C@@H](C/C=C/CCC(=O)N(C)C/C(=C/Cl)C/C(=C\C(=O)N1CC(OC)=CC1=O)OC)OC	33	-	-	-	-	-
O=C(NCc1ccccc1Cl)[C@H]1CCCN1C(=O)[C@H]1CCCN1C(=O)c1cccc2ccccc12	.	.	-	.	-	16
Cc1nnc(C)c2c(C)n(Cc3ccc4c(c3)OCO4)c(C)c12	-	-	24	-	-	-
Cc1ccc(F)c(S(=O)(=O)NC(=O)C2(C)CCN2C(=O)c2ccccc2)c1 (stereo unspecified)	-	-	-	-	-	-
COc1ccccc1-c1noc(-c2ccccc2C(=O)Nc2ccccc2)n1	-	-	-	-	-	-
COc1ccc(NC(=O)CCNS(=O)(=O)c2cccc3nonc23)cc1	-	-	-	-	-	-
Cc1ccccc1CN1CCC(CNC(=O)C2CCCN(c3ncnc4c3nc3n4CCCCC3)C2)CC1 (stereo unspecified)	101	-	-	-	-	-
C[C@]12CCC(=O)C=C1[C@H](O)C[C@@H]1[C@@H]2[C@@H](O)C[C@@]2(C)[C@H]1CC[C@]2(O)C(=O)CO	-	-	33	-	-	-
CC(Oc1ccccc1)C(=O)Nc1ccc(NC(=O)c2ccccc2)cc1 (stereo unspecified)	-	-	-	-	-	-
CCCCCCNCC(=O)N1CCC(Cc2ccccc2)CC1	31	-	-	-	-	-
CCOc1cc(C2C(C#N)=C(N)SC(N)=C2C#N)ccc1OCCN1CCOCC1	-	-	-	-	-	-
CC(C)CN(CC(C)C)C(=O)Nc1cccc([N+](=O)[O-])c1	-	-	-	-	-	15
COc1cc(C)ccc1S(=O)(=O)NC(=O)C1(C)CCN1C(=O)c1ccc(C2CCCCC2)cc1 (stereo unspecified)	-	-	27	-	-	-
Cn1nc(C(C)(C)C)cc1C(=O)NCc1ccc2c(c1)OCO2	-	-	39.2	-	-	-
CN(C)CC/C=C1/c2ccccc2Sc2ccc(Cl)cc21	99	-	-	-	-	-
SMILES	M1 antag	M1 PAM	CHO-K1 Ca antag	CHRM1 agonist	M1 PAM parental	M1 ag parental
Cc1ccc([C@H]2C[C@H](n3cc(-c4ccc(F)cc4)nn3)[C@@H](O)CN2CC2CCCCC2)cc1	-	-	-	-	-	-
Cc1nc(NC(=O)CSc2ccc(-c3nc4ccccc4[nH]3)cn2)sc1C	-	-	-	-	-	16.0
COc1cccc(S(=O)(=O)N(C)C[C@@H]2OCc3cn(nn3)CCCC(=O)N([C@@H](C)CO)C[C@H]2C)c1	-	-	-	-	-	-
Cc1ccccc1N1C(=O)C2ON(c3ccccc3)C(c3ccco3)C2C1=O (stereo unspecified)	-	-	-	-	-	16
COc1ccccc1CNC(=O)C1CCC(=O)N(CCCc2ccccc2)C1 (stereo unspecified)	-	-	32.2	-	-	-
CN(C)c1ccc(/C=C/c2ccc3c4ccccc4ccc3[n+]2-c2ccccc2)cc1	64	-	41	-	-	16
CN(C)S(=O)(=O)N1CCN(c2cccc(Cl)c2)CC1	-	-	-	-	-	-
Cc1cc(C)c2c(-n3cccc3)c(C(=O)NNS(=O)(=O)c3ccc(Cl)cc3)sc2n1	-	-	-	-	-	-
CCOCCc1c(O)nc(SCC(=O)N2CCOCC2)[nH]c1=O	-	-	-	-	-	-
CSCCC(NS(=O)(=O)c1ccc2c(c1)OCCO2)C(=O)N(C)Cc1ccc(F)cc1 (stereo unspecified)	-	-	-	-	-	-
COc1ccccc1C(NC(=O)C1CCN(CCOc2ccc(Cl)cc2Cl)CC1)c1ccccn1 (stereo unspecified)	-	-	-	-	-	-
C=CCn1c(SCCOc2ccc(OC)cc2)nnc1C(CO)NC(=O)c1ccc(OC)cc1 (stereo unspecified)	-	-	24.8	-	-	-
Cc1ccc(NC(=O)C2(C)CCN2C(=O)Cc2cc(F)ccc2F)cc1 (stereo unspecified)	-	-	-	-	-	-
CC(C)N(CCn1c(SCC(=O)N2CC(=O)Nc3ccccc32)nc2ccccc2c1=O)C(C)C	61.5	-	-	-	-	-
COc1ccc(Sc2ccc(NC(=O)c3ccccc3Cl)cc2C#N)cc1	-	-	-	-	-	-
Cc1cccc(OCCCC(=O)Nc2ccc(S(=O)(=O)Nc3nccs3)cc2)c1C	-	-	-	-	-	-
CCOc1ccc(NS(=O)(=O)c2ccc(C(=O)N3CCCCCC3)cc2)cc1	-	-	-	22	-	15
COCc1c(C(=O)OCC(=O)N2CCCC2=O)oc2ccccc12	-	-	-	-	-	-
COc1ccc(OC)c(/C=N/N=C2\SCC(=O)N2Cc2ccco2)c1	-	-	-	-	-	-
CCOC(=O)C1=C(O)/C(=C\c2ccc(CNC(=O)C(=O)Nc3ccccc3)o2)N=C1C	-	-	28.2	-	-	-
O=C(NC1CC2CCCC(C1)N2Cc1ccccc1)c1cccc(Cl)c1 (stereo unspecified)	-	-	-	-	-	-
CCCn1c(N)c(N(CCOC)C(=O)CSc2c(Cl)cccc2Cl)c(=O)[nH]c1=O	-	-	-	-	-	-
Cc1cc2nc(-c3cccnc3SCC(=O)NC(C)C)[nH]c2cc1C	-	-	-	-	-	16
COc1ccc2cc(C(=O)N/N=C/c3sc4ccccc4c3O)ccc2c1	-	-	-	33	-	-
O=C(NNC(=O)c1ccc(-n2cncn2)c([N+](=O)[O-])c1)c1ccc(Cl)cc1	-	-	-	-	-	-
COc1cc(S(=O)(=O)NCC2CCCO2)c(OC)cc1Cl (stereo unspecified)	-	25.9	-	-	-	-
